# Source: ChEMBL document CHEMBL3988442, “University of Dundee, Small-Polar-MMV Screening Library” (2021)
# In all, about 48,000 compounds went through this assay and about 13,000 (27%) showed an effect of 50% or more. This is one part of the list.
# Tested on: Wolbachia pipientis
# Test: Anti-Wolbachia Cell-Based Screen
# Assay type: functional
# Design: scale not given: in the data most compounds retested in dose-response had high values
# Details: 5 µM
row,Compound,Percent Effect [%]
1,CN(C)[C@@H]1CCN(c2ncc(F)cn2)[C@H]1Cc1cccnc1.O=C(O)C(F)(F)F.O=C(O)C(F)(F)F,-4.235
2,O=C(NCCc1ccn(-c2ccccc2)n1)N1CCCC(CO)C1 (centres undefined),104.8
3,O=C(CCn1cccn1)NCCOc1ccc2c(c1)OCO2,104.8
4,CCc1cccc(N2CCC(NC(=O)c3ccc(=O)[nH]n3)CC2)c1,3.328
5,Cc1ccc(CN2CC[C@@H](N(C)C(C)C)[C@@H]2Cc2ccccc2)o1,-15.45
6,O=C(Nc1ccccc1)C1CN(Cc2cccs2)CC12CCOCC2 (centres undefined),0.5273
7,COc1nn(C)c2c1CCCN(C(=O)c1cscn1)C2,93.39
8,Cn1cc(CN2CC(C(=O)Nc3ccccc3)C3(CCOCC3)C2)cn1.O=C(O)C(F)(F)F (centres undefined),0.729
9,CCC(CC)(CC(=O)OC)NC(=O)Nc1nnc(-c2ccccn2)s1,-2.114
10,CCN(C)C(=O)c1cccc(S(=O)(=O)NCCc2nc(C)cc(=O)[nH]2)c1,-0.1797
11,O=C(O)C(F)(F)F.c1cnc(N2CCO[C@H]3CN(Cc4cc[nH]n4)C[C@H]32)cn1,-10.59
12,CC(OCC(F)(F)F)C(=O)N1CCCCC1 (centres undefined),-2.646
13,Cc1nc(N2CCCC2)nc2c1CCN(C(=O)c1ccoc1C)CC2,99.57
14,CN(C(=O)c1ccco1)C1CCC(NC(=O)OC(C)(C)C)CC1 (centres undefined),-29.92
15,Cn1c(NCCN2CCCCCC2)c(C#N)c(=O)n(C)c1=O,6.229
16,Fc1cccc2[nH]c(CN3CCc4cncnc4C3)nc12,8.027
17,CC1N(C)C(=O)COC12CCN(C(=O)CCc1ccccc1)CC2 (centres undefined),0.4061
18,Cc1ccc(CN2CCCC3(CCN(Cc4ccoc4)CC3)C2)cc1.O=C(O)C(F)(F)F.O=C(O)C(F)(F)F,12.66
19,Cc1nc(C(C)C)cc(N2CCC3(CCC(=O)N(CC4CC4)C3)CC2)n1,0.1735
20,O=C(Nc1cccc(-c2cscn2)c1)N1CCC2(CC1)CC(O)CO2 (centres undefined),-8.053
21,O=C(CCC(=O)N1CCC(c2noc3cc(F)ccc23)CC1)NC1CC1,145.4
22,Cc1nc(CN2CCCC(N(C)Cc3cscn3)C2)no1 (centres undefined),2.968
23,CC(C)(C)CC(=O)NS(=O)(=O)c1ccc(C#N)cc1C(F)(F)F,82.77
24,O=C(Cn1ccc2ccccc21)Nc1cc(N2CCCC2)ncn1,-7.456
25,Cc1ccsc1CNC(=O)NC(C)c1ccc2c(c1)CCC(=O)N2 (centres undefined),96.96
26,COCc1nc(C(=O)N2CCCC2c2c(C)nn(C)c2C)cs1 (centres undefined),3.792
27,CC(NC(=O)NCCOc1ccc(F)c(F)c1)c1nncn1C (centres undefined),2.072

row,Compound,Percent Effect [%]
1,CC(C)CC(NC(=O)c1ccco1)c1nnc2ccccn12 (centres undefined),109.4
2,CCOC1CCN(CCc2nc(-c3cccc(Cl)c3)no2)CC1,9.803
3,CCc1nc(C2CCCN2C(=O)CCCn2cncn2)no1 (centres undefined),114.2
4,CCn1ncnc1C(C)NC(=O)C1CCN(C(=O)COC)CC1 (centres undefined),0.6867
5,Cc1ccc(OCC(=O)NCc2ccco2)nc1,-11.41
6,O=C(c1ccsc1)N1C[C@@H]2CCN(C(=O)c3cscn3)[C@@H]2C1,98.94
7,CCS(=O)(=O)N1CCc2c(cccc2NCc2ncc[nH]2)C1,-10.34
8,CN1CC[C@@H]2[C@@H](CO[C@H]2CNC(=O)c2nccn2C)C1.O=C(O)C(F)(F)F,-30.91
9,CC(C)CN(C(=O)Nc1cccc(C(=O)N(C)C)c1)C1CC1,4.006
10,COc1ccccc1C1CNC(=O)c2nc(-c3cn(C)nc3C)[nH]c2C1 (centres undefined),-4.665
11,CCC(=O)N1CC[C@@H](c2ccc3ccccc3c2)[C@H](O)C1,-8.5
12,CN(C)CCO[C@H]1CN(Cc2ccoc2)[C@@H]2COC[C@H]12.O=C(O)C(F)(F)F.O=C(O)C(F)(F)F,-9.926
13,CC(NC(=O)NCCN1CCCCCC1=O)c1nncn1C (centres undefined),-0.9457
14,Cl.Cn1nc(C2CCN(C(=O)CN3CCCCC3)CC2)c2cccnc21,113.3
15,CO[C@@H]1CN(c2ccccc2)S(=O)(=O)[C@@]12CCN(CC1CC1)C2,88.1
16,CC[C@H]1CN(C(=O)C2CC2)CC[C@H]1CC(=O)NCCN1CCOCC1,0.8633
17,CC(C)[C@H]1CN(CC2CCC2)C[C@@H]1NC(=O)c1ccc(=O)[nH]c1,7.651
18,Cc1noc(C(C)N2CCN(CCCN3CCCC3=O)CC2)n1 (centres undefined),8.407
19,CC(CN(C)Cc1cccc(-n2cccn2)c1)C(F)(F)F (centres undefined),100.7
20,Cn1nc(COc2cccnc2)c2c1CCN(Cc1ccco1)C2.O=C(O)C(F)(F)F.O=C(O)C(F)(F)F,-12.77
21,Cc1ccc(-c2cc(C(=O)NCCCc3csc(N)n3)[nH]n2)o1,17.13
22,Cn1cc(S(=O)(=O)NC(=O)C2(c3cccc(Cl)c3)CC2)cn1,9.889
23,COCCO[C@H]1CCN(C(=O)c2ccno2)[C@H]1Cc1ccncc1.O=C(O)C(F)(F)F,-8.897
24,c1cncc(CN2CCn3cc(CN4CCCCC4)nc3C2)c1,99.27
25,Cc1occc1C(=O)N1CCCn2cnc(CN3CCCC3=O)c2C1,99.06
26,Nc1cc(CC2COc3ccccc3C2)ccn1 (centres undefined),-18.54
27,COc1cccc(CC(=O)N2CCC(O)(C(F)(F)F)C2)c1 (centres undefined),-3.145
